Measured values published in PubChem BioAssay AID1159580 (chemical genetic matrix, 2015).
In all, about 5,500 compounds went through this assay and about 2,000 (36%) were called active. Inconclusive results (about 18%) are left out. Cut-off read from the data, not from the text of the source: active = normalized growth mostly below about 0.91 (no sharp cut-off); inconclusive = no clear call, values can overlap the other calls; inactive = mostly above about 0.92. Some of the results follow.

Assay: chemical genetic growth profiling, strain panel (AID 1159580);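 note: tested at 20 µM; growth read once vehicle control cultures reached saturation at 30 °C; 1 = growth at the plate median or of vehicle wells; lower values mean less growth of the strain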
Conditions: S. cerevisiae deletion strains, growth OD
[1] = locus YHR030C, strain SLT2, hits give low values
[2] = locus YHR079C, strain IRE1, hits give low values
[3] = locus YJL095W, strain BCK1, hits give low values
[4] = locus YJR066W, strain TOR1, hits give low values
[5] = locus YLR113W, strain HOG1, hits give low values
[6] = locus YNL183C, strain NPR1, hits give low values
[7] = locus YOR231W, strain MKK1, hits give low values
[8] = locus YPL256C, strain CLN2, hits give low values

Measured: normalized growth

CN1C[C@H](C(=O)N[C@]2(C)C[C@@]3(O)C4CCCN4C(=O)[C@H](Cc4ccccc4)N3C2=O)C=C2c3cccc4[nH]cc(c34)C[C@H]21 (some centres undefined)
inactive: [1] 0.986 | [2] 0.994 | [3] 0.958 | [4] 0.945 | [5] 1 | [6] 0.944 | [7] 0.997 | [8] 0.981

O=C1Nc2ccccc2/C1=C/c1ccc(Oc2ccccc2)nc1
active: [1] 0.615 | [5] 0.846 | [8] 0.859
inactive: locus YAR019C, strain CDC15, hits give low values 0.965 | locus YBL105C, strain PKC1, hits give low values 0.959 | locus YBR135W, strain CKS1, hits give low values 0.957 | locus YBR136W, strain MEC1, hits give low values 0.975 | locus YBR160W, strain CDC28, hits give low values 0.962 | locus YDL017W, strain CDC7, hits give low values 0.973 | locus YDL028C, strain MPS1, hits give low values 0.966 | locus YDL101C, strain DUN1, hits give low values 0.96 | locus YDL108W, strain KIN28, hits give low values 0.967 | locus YDL132W, strain cdc53, hits give low values 0.962 | locus YDL214C, strain PRR2, hits give low values 0.866 | locus YDR052C, strain DBF4, hits give low values 0.98 | locus YDR054C, strain cdc34, hits give low values 0.948 | locus YDR226W, strain ADK1, hits give low values 0.96 | locus YDR477W, strain SNF1, hits give low values 0.874 | locus YER123W, strain YCK3, hits give low values 0.885 | locus YER133W, strain GLC7, hits give low values 0.898 | locus YFL009W, strain cdc4, hits give low values 0.959 | locus YFL029C, strain CAK1, hits give low values 0.975 | locus YFR003C, strain YPI1, hits give low values 0.964 | locus YFR019W, strain FAB1, hits give low values 0.95 | locus YFR028C, strain CDC14, hits give low values 0.959 | locus YGR040W, strain KSS1, hits give low values 0.892 | locus YGR052W, strain FMP48, hits give low values 0.844 | locus YGR092W, strain DBF2, hits give low values 0.803 | [2] 0.836 | locus YHR082C, strain KSP1, hits give low values 0.82 | locus YHR205W, strain SCH9, hits give low values 0.788 | locus YIL147C, strain SLN1, hits give low values 0.947 | [3] 0.835 | locus YJL128C, strain PBS2, hits give low values 0.877 | locus YJL157C, strain FAR1, hits give low values 0.891 | locus YJR016C, strain ILV3, hits give low values 0.967 | locus YJR066W, strain TOR1 (second series), hits give low values 0.851 | [4] 0.775 | locus YKL048C, strain ELM1, hits give low values 0.894 | locus YKL067W, strain YNK1, hits give low values 0.857 | locus YKL101W, strain HSL1, hits give low values 0.879 | locus YKL193C, strain SDS22, hits give low values 0.959 | locus YKL203C, strain TOR2, hits give low values 0.944 | locus YLR133W, strain CKI1, hits give low values 0.86 | locus YLR403W, strain SFP1, hits give low values 0.826 | locus YML070W, strain DAK1, hits give low values 0.915 | locus YMR001C, strain CDC5, hits give low values 0.967 | locus YMR205C, strain PFK2 (second series), hits give low values 0.889 | locus YMR277W, strain FCP1, hits give low values 0.95 | locus YNL006W, strain LST8, hits give low values 0.975 | locus YNL020C, strain ARK1, hits give low values 0.869 | locus YNL161W, strain CBK1, hits give low values 0.976 | [6] 0.811 | locus YNL207W, strain RIO2, hits give low values 0.962 | locus YNL222W, strain SSU72, hits give low values 0.956 | locus YNL307C, strain MCK1 (second series), hits give low values 0.843 | locus YOL078W, strain AVO1, hits give low values 0.962 | locus YOL136C, strain PFK27, hits give low values 0.897 | locus YOR061W, strain CKA2, hits give low values 0.843 | locus YOR119C, strain RIO1, hits give low values 0.867 | [7] 0.858 | locus YOR329C, strain SCD5, hits give low values 0.967 | locus YPL031C, strain PHO85, hits give low values 0.858 | locus YPL153C, strain RAD53, hits give low values 0.845 | locus YPL204W, strain HRR25, hits give low values 0.847 | locus YPL209C, strain IPL1, hits give low values 0.971 | locus YPR025C, strain CCL1, hits give low values 0.956 | locus YPR106W, strain ISR1, hits give low values 0.957 | locus YPR111W, strain DBF20, hits give low values 0.945 | strain NNK1, hits give low values 0.971 | strain TSCII, hits give low values 0.965
